Here are results for 31 molecules from the supplement of paper PMC10981050.

Broadly, the cell viability is a read-out of living cells in per cent, often relative to untreated cells.

Structures can show the parent of a compound that is named as a salt.

One assay deals with MOLM14. Nature of the assay: cell viability relative to vehicle control; higher = less cytotoxic. The settings on record: 10 µM; SRSF2 genotype: SRSF2 P95H/wt. The method in brief: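 Four leukaemia lines, as CRISPR-edited mutant clones and isogenic wild-type clones, were tested against Selleck bioactive, kinase and epigenetic probe libraries after removal of identity-inconsistent compounds. Cells were exposed to a single 10 µM dose for 48 h, and CellTiter-Glo luminescence was then read. Viability was calculated relative to the on-plate vehicle control.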
Regarding `CCC/C=C1\OC(=O)C2=C1CCC=C2` [Ligustilide], the cell viability was found to be 52.7%. The same measure, in the same setting: with `OC[C@@H](O)[C@@H](O)[C@H](O)[C@H](O)CO` [D-Mannitol (Osmitrol)] the figure was 107%; with `CN(C)CCCN1c2ccccc2Sc2ccc(Cl)cc21` [Chlorpromazine HCl], 40.7%. Still for that read-out and setting: with `CCOC(=O)c1ccc(C#Cc2ccc3c(c2)C(C)(C)CCS3)nc1` [Tazarotene (Avage)] the figure was 76.2%; with `OC[C@H]1O[C@@H](OCCc2ccc(O)cc2)[C@H](O)[C@@H](O)[C@@H]1O` [Salidroside (Rhodioloside)], 105%; with `C=C[C@]1(C)C[C@@H](OC(=O)CSC(C)(C)CNC(=O)[C@H](N)C(C)C)[C@]2(C)[C@H](C)CC[C@]3(CCC(=O)[C@H]32)[C@@H](C)[C@@H]1O` [Valnemulin HCl], 80.8%. Same read-out and setting: with `CCS(=O)(=O)CCn1c([N+](=O)[O-])cnc1C` [Tinidazole] the figure was 95.1%.

Turning to `O=C(Cc1ccc(-c2ccc(OCCN3CCOCC3)cc2)cn1)NCc1ccccc1`, the cell viability came to 1.55%.

For the molecule `COC(=O)C1=C(C)NC(C)=C(C(=O)OCCN2CCN(C(c3ccccc3)c3ccccc3)CC2)C1c1cccc([N+](=O)[O-])c1` (stereo unspecified) [Manidipine dihydrochloride (CV-4093)], the cell viability turned out to be 55.2%. The same measure, in the same setting: with `O=S(=O)(O)c1cc(O)ccc1O` [Calcium Dobesilate] the figure was 98.4%. Same read-out and setting: with `CC(=O)OCC(=O)[C@@]1(O)[C@H](C)C[C@H]2[C@@H]3CCC4=CC(=O)C=C[C@]4(C)[C@@]3(F)[C@@H](O)C[C@@]21C` [Dexamethasone acetate] the figure was 103%; with `O=C([O-])c1ccccc1O.[Na+]` [Sodium salicylate], 97%.

On to `C=C1C(=O)O[C@@H]2C[C@@]3(C)CCCC(=C)[C@@H]3C[C@H]12` [Isoalantolactone], for which the cell viability amounted to 12%. On the same count and under the same terms, in the case of `c1ccc(Cn2c(-c3ccc(OCC(C4CCNCC4)n4c(-c5ccccc5)nc5ccccc54)cc3)nc3ccccc32)cc1` (stereo unspecified) [Deltarasin] it was 0.28%. Turning to `O=C(Nc1ccccc1-c1cn2c(CN3CCNCC3)csc2n1)c1cnc2ccccc2n1`, the cell viability came to 0.15%.

The same assay, now with this note: 10 µM; SRSF2 genotype: SRSF2 wt/wt.
As to `OCC1OC(OC2OC(CO)C(O)C(O)C2O)C(O)C(O)C1O` [D-(+)-Trehalose Anhydrous], the cell viability amounted to 107%.

As for `CCCCCCCCCCCCCCCCCC[N+](C)(C)C` [Trimethyloctadecylammonium bromide], the cell viability amounted to 0.49%.

For the molecule `CC(C)c1cc(-c2ccc(F)c3ccccc23)nc(N)n1`, the cell viability worked out at 97.9%. Consider `Cc1nc2n(c(=O)c1CCN1CCC(c3noc4cc(F)ccc34)CC1)CCCC2` [Risperidone (Risperdal)], for which the cell viability was determined as 98.2%. Same read-out and setting: with `Cc1[nH]c2ccccc2c1C1=C(NCCc2ccc(F)cc2)C(=O)N(C)C1=O` the figure was 105%; with `Cc1nc(N)sc1-c1ccnc(Nc2ccc(N3CCOCC3)cc2)n1`, 4.7%; with `CN(C)CCC(c1ccc(Br)cc1)c1ccccn1` (stereo unspecified) [Brompheniramine hydrogen maleate], 98.8%. Still for that read-out and setting: with `C[S+](CC[C@H](N)C(=O)[O-])C[C@H]1O[C@@H](n2cnc3c(N)ncnc32)[C@H](O)[C@@H]1O` (stereo partly specified) [Ademetionine disulfate tosylate] the figure was 115%; with `CNCc1cc(-c2ccccc2F)n(S(=O)(=O)c2cccnc2)c1` [Vonoprazan Fumarate (TAK-438)], 91.3%. Regarding `C=CC(=O)N1CC[C@@H](Oc2nc(Nc3ccc(N4CCC(N5CCN(C)CC5)CC4)cc3)c(C(N)=O)nc2CC)C1` [ASP8273 (Naquotinib)], the cell viability amounted to 10.5%. Still for that read-out and setting: in the case of `CC(=O)NC[C@H]1CN(c2ccc(N3CCOCC3)c(F)c2)C(=O)O1` [Linezolid (Zyvox)] it was 85.5%. On the same count and under the same terms, in the case of `CC(C)=CCC[C@](C)(O[C@@H]1O[C@H](CO)[C@@H](O)[C@H](O)[C@H]1O)[C@H]1CC[C@]2(C)[C@@H]1[C@H](O)C[C@@H]1[C@@]3(C)CC[C@H](O)C(C)(C)[C@@H]3[C@@H](O[C@@H]3O[C@H](CO)[C@@H](O)[C@H](O)[C@H]3O[C@@H]3OC[C@@H](O)[C@H](O)[C@H]3O)C[C@]12C` [Notoginsenoside R1] it was 103%; in that of `CC#CC(=O)Nc1ccc2ncnc(Nc3cccc(Br)c3)c2c1`, 1.92%; in that of `Cc1cccc(C#Cc2ccccc2)n1`, 110%. Same read-out and setting: in the case of `CO/N=C(\C(=O)N[C@@H]1C(=O)N2C(C(=O)O)=C(CSc3nnnn3C)CS[C@H]12)c1csc(N)n1` [Cefmenoxime hydrochloride] it was 98.8%; in that of `CC1(C)CC(=O)c2c(C(F)(F)F)nn(-c3ccc(C(N)=O)c(N[C@H]4CC[C@H](O)CC4)c3)c2C1`, 4.55%.
